Results on 30 sequences are retold here after PubChem BioAssay AID1508600 (Functional Genomics Laboratory (NCATS/FGL), 2020).

Hit rate of the full screen: of about 53,000 sequences, about 3,700 (7%) were called active.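 The calls were made as follows: active = gene knockdowns whose robust z-score for IL-1 alpha signal is at least 2 or at most -2, so actives lie on both sides; inactive = the rest.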 Many of the other results were omitted from the sample, so actives are more common in it than they were.

The assay in a line: Components of the Cytosolic LPS Sensing Pathway: Gene Identification via Genome-wide siRNA Screen.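 Also: robust z of the log signal after scaling to non-targeting control siRNA wells of the plate.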 The following applies: RAW264.7 macrophages, IL-1a HTRF, actives lie on both sides, screened at 100 nM (by protocol), cells primed 5 h with Pam3CSK4 first. Put shortly: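 RAW264.7; siRNA 100 nM final, RNAiMAX, 48h 37 degrees C; Pam3CSK4 5 h; LipidA + TransIT-TKO 24 h; IL-1a HTRF; CellTiter-Glo viability; robust z vs negative-control median.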
In general terms: In TR-FRET formats the signal depends on donor and acceptor labels being close together.
For CGUUUGACACUUUUGCCUUTT against Mid1, the z-score is 1.09 (inactive).

Regarding GGCUAAGCUGAAGAAGCACTT against Fam219b, the z-score was -0.326 (inactive). Under GGAUCACAUGAAAGGAUUATT against Dclre1c stands -0.242 (inactive); under GGACAAGCAAGAAGGAAUUTT against Polr2j, -2.43 (active).

Take GCUUCGAGUUACAAUGUCATT against Fbxw15: the z-score is -0.912 (inactive). Consider GGAUAGAAAACAGUAUCUGTT against Fggy, for which the z-score was 1.07 (inactive). For CGUGAAAAAGUUAGCAAGUTT against Tars2, the z-score was 0.198 (inactive). In the case of GGAGGAGUUCCAGAUCCACTT against Pald1, the z-score was -0.356 (inactive). Consider GCAUGAGUAUUCCAAGGAGTT against Arhgef7, for which the z-score was -2.36 (active). For the sequence GGGUGGUUAGAACAGCCACTT against Prss16, the z-score was -1.21 (inactive). As for GCUUUGCAAUUCACAGGGATT against Scgb1b27, the z-score is -1.76 (inactive). As for CGUAAACACUCCUAACUUUTT against Hif1a, the z-score is -0.543 (inactive). Under GCGAGUGACACAUCUUCUCTT against Klhl7 stands 0.467 (inactive); under GGAGCUAUACUGCUUUUCCTT against Mtmr7, 1.61 (inactive); under GGGAUCAAGUUAAAUAGACTT against Snhg16, -0.184 (inactive). Under GGACCGCCUUCAACAACAATT against Tpgs1 stands 2.68 (active). Under GGUUUUCUUAAAAUAGGAGTT against Tat stands -0.205 (inactive); under GCAACAUCGUAUGUUAAUGTT against Slc9a4, 0.0571 (inactive).

Regarding CCCAGCUCUGUUUAAUGAUTT against Klf8, the z-score is -0.449 (inactive). Take CGUCUCCAUAGAUCUAGAUTT against Creb3: the z-score was -0.748 (inactive). With CGAACUGGUAGAAGUUAUUTT against Csgalnact2, the z-score was 2.07 (active). Turning to GGACAAAAGCAAAGAAAAGTT against R3hdm2, the z-score is -0.822 (inactive). Next, GGUUAAAAAUGCCAUUAGATT against Olfr1233: 0.133 (inactive); AAGGAAGUCUGUCCAAGGUTT against Olfr192: -0.284 (inactive); CCUCAAAUUAUUGUUGGCATT against Ppip5k1: -2.07 (active). For the sequence “GGCUACGAUCCUACAGUGGTT against Rhebl1”, the z-score is -0.283 (inactive). On to CCUUAUGAGUCUUACGACUTT against Zfp326, for which the z-score is 1.15 (inactive). Regarding GGCCUAAUGAAUUUGGUCATT against Ubxn7, the z-score is 0.93 (inactive). For the sequence GCGAUAUGACAGACUCUUCTT against Csrnp1, the z-score is 1.79 (inactive). For the sequence GGGCACAUACUCAGAUGAATT against Ngfr, the z-score was -0.62 (inactive).
